The results in this text go back to PubChem BioAssay AID1490 (National Center for Advancing Translational Sciences (NCATS), 2009).

Screen size: about 310,000 compounds; about 11,000 (3.5%) were called active. Not shown: some 4% with an inconclusive outcome. This is one part of a sample in which actives are shown more often than they occur. Unmarked numbers belong to inactive results. Calls come from the whole dose curve; as a rule, active = well fitted inhibition curve with a large enough effect; inconclusive = small, poorly fitted or top-dose-only effect, or another doubt; inactive = no such curve, though single readings can be large or run the other way. Non-standard residues stand in square brackets, D forms with d. Residues, ends and D or L forms follow the SMILES beside them. *: point of attachment. PhAc = O=C(Cc1ccccc1)*
Potency is the fitted concentration of half-maximal effect.

This test deals with 4'-phosphopantetheinyl transferase ffp (Bacillus subtilis) (UniProt Q9F4F7). The test can be described thus: qHTS Assay for Inhibitors of Bacillus subtilis Sfp phosphopantetheinyl transferase (PPTase).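 For largest response in the series, negative = inhibition: 0% = enzyme reaction without inhibitor and -100% = no enzyme wells.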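 Note: the enzyme is Sfp with the accession as filed and its product quenches rhodamine fluorescence.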 Particulars: Biochemical Sfp PPTase activity. The procedure, abridged: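 Fluorescence-quenching assay: 15 nM Sfp-PPTase preincubated 15 min at room temperature with compound, then 5 uM rhodamine-CoA and 12.5 uM BHQ-2-labelled YbbR peptide added. Fluorescence (ex 525/em 598 nm) read at start and after 30 min; difference gives rate.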
As for `C=CCSc1nc2c(c(=O)[nH]c(=O)n2C)n1Cc1ccccc1`, the largest response in the series, negative = inhibition is 9.86%.

Regarding `O=C(c1ccc(S(=O)(=O)c2ccccc2)cc1)N1CCCCCC1`, the largest response in the series, negative = inhibition is -3.64%.

In the case of `CN(c1ccc(O)cc1)c1nc(-c2cccnc2)cs1`, the largest response in the series, negative = inhibition is 0.24%.

Take `CC(C)c1cc(C(=O)N/N=C/c2ccoc2)c(O)c(C(C)C)c1`: the largest response in the series, negative = inhibition was 13.5%.

Regarding `O=C(COC(=O)c1cccs1)Nc1ccccc1Cl`, the largest response in the series, negative = inhibition is 3.72%.

Consider `Cc1nnc(N/N=C/c2cccs2)[nH]c1=O`, for which the Potency is 89.1 µM (active).

On to `COc1ccc(-c2cc(C(=O)N3CCN(c4ccc(F)cc4)CC3)no2)cc1`, for which the largest response in the series, negative = inhibition is 8.09%.

Consider `CCOC(=O)C1CN(S(=O)(=O)c2ccc(OC)cc2)c2cc(Cl)ccc2O1` (centres undefined), for which the largest response in the series, negative = inhibition is 3.4%.

In the case of `COc1ccc(OCc2cc(C(=O)N3CCCC3)no2)c2ccccc12`, the largest response in the series, negative = inhibition was -21.1%.

For `O=C(CN1CCCCCC1)Nc1ccc(Br)cc1[N+](=O)[O-]`, the largest response in the series, negative = inhibition is -3.46%.

On to `O=C(c1ccc2ccccc2n1)N1CCN(c2ccccc2Cl)CC1`, for which the largest response in the series, negative = inhibition is -10.1%.

In the case of `Cc1ccc(-c2ncc(Cl)cc2-c2ccc(S(C)(=O)=O)cc2)cn1`, the largest response in the series, negative = inhibition was 13.6%.

Consider `CN(Cc1ccccc1)C(=O)CCc1ccccc1`, for which the largest response in the series, negative = inhibition was 20.4%.

For `C(=N\Nc1ccc2ccccc2n1)/c1ccc2c(c1)OCO2`, the Potency is 50.1 µM (active).

As for `CCCCN=C1C([N+](=O)[O-])=CC=C2C1=NC1(CCCCC1)N2O`, the Potency was 28.2 µM (active).

For `CCN(CC(=O)NCCCN1CCOCC1)S(=O)(=O)c1cc(Cl)ccc1Cl`, the largest response in the series, negative = inhibition is 9.56%.

In the case of `CCC(C)(C)NC(=O)C(c1ccc(OC)cc1)N(C(=O)CCC(=O)Nc1cc(C)on1)c1ccc(OC)cc1OC` (centres undefined), the largest response in the series, negative = inhibition is 11.3%.

On to `Fc1ccccc1COc1ccccc1CNCc1ccncc1`, for which the largest response in the series, negative = inhibition was -8.76%.

Turning to `Cc1cc(=O)cc(C)[nH]1`, the largest response in the series, negative = inhibition is 15%.

As for `S=c1[nH]nc(-c2ccncc2)n1/N=C/c1ccccc1Cl`, the largest response in the series, negative = inhibition was -1.85%.

For the compound `O=C(Oc1ccc(Br)cc1C(=S)N1CCOCC1)c1cccc([N+](=O)[O-])c1`, the Potency was 50.1 µM (active).

For the compound `CCCCc1nc(SCC(=O)Nc2nnc(C(C)C)s2)n[nH]1`, the largest response in the series, negative = inhibition is 2.56%.

Consider `CCN(CC)S(=O)(=O)c1cccc(-c2n[nH]c(=S)n2/N=C/c2ccc(C(=O)OC)cc2)c1`, for which the Potency is 50.1 µM (active).

As for `O=C(CSc1ccc(-c2ccc(Br)cc2)nn1)NCC1CCCO1` (centres undefined), the largest response in the series, negative = inhibition was 6.34%.

Consider `CC(C)[C@H](NC(=O)N1CCn2c1nc1ccccc12)C(=O)NCc1ccc2c(c1)OCO2`, for which the largest response in the series, negative = inhibition was 20.1%.

With `NC(N)=N/N=C/c1ccc(OCc2ccc(Cl)cc2Cl)cc1`, the Potency is 31.6 µM (active).

As for `Cn1c(CC2Sc3ccccc3NC2=O)nnc1SCC(=O)c1ccc(Cl)cc1` (centres undefined), the Potency was 44.7 µM (active).

`CCOC(=O)c1ccc(NC(=O)c2cccnc2)cc1`: the largest response in the series, negative = inhibition is 10.5%.

As to `C#CCOc1ccccc1/C=C1/C(=O)ON=C1C`, the Potency is 50.1 µM (active).

Take `O=C(c1cn(-c2ccccc2)nc1-c1cc2ccccc2oc1=O)N1CCOCC1`: the largest response in the series, negative = inhibition is -5.03%.

For the compound `Cc1cc(NC(=O)CCN2CCN(Cc3ccccc3)CC2)ccc1Br`, the largest response in the series, negative = inhibition was -5.6%.

`CCOc1ccccc1NC(=O)Cn1ncc2ccc([N+](=O)[O-])cc21`: the largest response in the series, negative = inhibition was -5.95%.

As to `CCc1cc(=O)oc2c(C)c(OCC(=O)NCCN3CCOCC3)ccc12`, the largest response in the series, negative = inhibition was 9.5%.

Regarding `Cc1ccc(S(=O)(=O)N2CCN(C(=O)N3CCOCC3)CC2)c(C)c1`, the largest response in the series, negative = inhibition was 12%.

For `O=C1CCC(=O)N(O)CCCCCNC(=O)CCC(=O)N(O)CCCCCNC(=O)CCC(=O)N(O)CCCCCN1`, the Potency was 89.1 µM (active).

With `COc1ccc(CNC(=O)CN(C(=O)c2csnn2)c2cnc3ccccc3c2)cc1`, the largest response in the series, negative = inhibition was 15.4%.

Regarding `CC(=O)Nc1ccc(S(=O)(=O)N2CCC(NC(=O)c3ccccc3)CC2)cc1`, the largest response in the series, negative = inhibition was 22.8%.

As to `CCOC(=O)N1CCC(NC(=O)c2ccc3nc(N4CCOCC4)sc3c2)CC1`, the largest response in the series, negative = inhibition is 6.95%.

For `Cc1cc(C)c2c(-c3ccc(F)cc3)c(C#N)c(=O)n(C)c2n1`, the largest response in the series, negative = inhibition is 10.3%.

For the compound `CCOC(=O)/C(C#N)=C/c1ccc(N2CCCCC2)cc1`, the largest response in the series, negative = inhibition is -25.4%.

Turning to `O=S(=O)(Cc1nnnn1-c1ccc(Br)cc1)c1ccc(F)cc1`, the largest response in the series, negative = inhibition was 6.04%.

Regarding `CN(C)c1nc(Nc2ccc(Cl)c(Cl)c2)nc(N(C)C)n1`, the largest response in the series, negative = inhibition was 3.3%.

Regarding `CCOC(=O)C1CCCN(CCSc2ccc(C)cc2)C1` (centres undefined), the largest response in the series, negative = inhibition is 12.5%.

Consider `O=C(CN1CCN(c2ccc(O)cc2)CC1)Nc1cc(S(=O)(=O)N2CCOCC2)ccc1Cl`, for which the Potency was 79.4 µM (active).

Take `COc1ccccc1N1CCN(/N=C\C(Br)=C\c2ccccc2)CC1`: the Potency is 31.6 µM (active).

Turning to `Cc1nc2c(-c3ccc(F)cc3)c(C)nn2c(C)c1CCC(=O)NCc1ccco1`, the largest response in the series, negative = inhibition was -2.36%.

On to `COC(=O)c1ccc2ccccc2c1OC1OC(CO)C(O)C(O)C1NC(C)=O` (centres undefined), for which the largest response in the series, negative = inhibition is 4.77%.

On to `CC(C)C[C@@H](NC(=O)[C@H]1CCCN1C(=O)Cc1ccccc1)C(N)=O` (PhAc-[dP]-[dL]-NH2), for which the largest response in the series, negative = inhibition was 21.3%.

With `Cc1cc(Cl)ccc1C(=O)C1CCCN(C(=O)c2nonc2C)C1` (centres undefined), the largest response in the series, negative = inhibition is 1.34%.

Take `C[C@H](NC(=O)c1nc[nH]c1C(=O)NCC(=O)OC(C)(C)C)c1ccccc1`: the largest response in the series, negative = inhibition is 10.2%.

Take `C/C(=N\Nc1nc2ccccc2[nH]1)c1cccs1`: the largest response in the series, negative = inhibition was -4.19%.

In the case of `O=C(CC1C(=O)NCCN1CC(c1ccccc1)c1ccccc1)NCC1CCOCC1` (centres undefined), the largest response in the series, negative = inhibition is -5.38%.

With `CC(C)NC(=O)COCc1cc(-c2ccc3c(c2)OCO3)on1`, the largest response in the series, negative = inhibition is 4.15%.

`COc1ccc2[nH]c(=O)c(C3c4cc(OC)c(OC)cc4CCN3C(=O)c3ccco3)cc2c1` (centres undefined): the largest response in the series, negative = inhibition is -2.97%.

In the case of `Cc1cc(=O)[nH]c(=S)[nH]1`, the Potency is 31.6 µM (active).

Turning to `COc1cc(C=O)c(Br)cc1OCC(=O)NCc1ccccc1`, the largest response in the series, negative = inhibition is 11.5%.

In the case of `COC(=O)C1=C(C)N=C2SC(C)C(=O)N2C1/C=C/c1ccccc1` (centres undefined), the largest response in the series, negative = inhibition was 18.9%.

Consider `O=C(Cc1cccs1)NCc1cccc(C(F)(F)F)c1`, for which the largest response in the series, negative = inhibition was 6.74%.

As for `CSc1nccc(NC(=O)c2ccc(C(C)(C)C)cc2)n1`, the largest response in the series, negative = inhibition is -8.43%.

Consider `COc1cc(OC)cc(C(=O)NCCCn2ccnc2)c1`, for which the largest response in the series, negative = inhibition was 5.91%.

As for `COC(=O)c1c(NC(=O)COc2ccc(Cl)cc2Cl)sc2c1CC(C)(C)NC2(C)C`, the largest response in the series, negative = inhibition is -6.17%.

Turning to `C=CCCN(C(Cc1ccccc1)C(=O)OC)S(=O)(=O)c1cc(Br)ccc1Br` (centres undefined), the largest response in the series, negative = inhibition was 7.63%.

Take `O=C1/C(=C/c2ccc3c(c2)OCO3)Oc2cc(OCC(=O)N3CC(O)C[C@H]3C(=O)O)ccc21` (some centres undefined): the largest response in the series, negative = inhibition is 2.62%.

Consider `Cc1ccccc1N1CC(C(=O)Nc2nnc(SCCC3OCCO3)s2)CC1=O` (centres undefined), for which the largest response in the series, negative = inhibition was -15.5%.

Regarding `CCOC(=O)N1CCN(S(=O)(=O)c2ccc(Br)cc2)CC1`, the largest response in the series, negative = inhibition is 12.6%.

Turning to `O=[N+]([O-])c1cccc(/C=N/Nc2ncc(Br)cn2)c1`, the largest response in the series, negative = inhibition is 16.8%.

`COc1ccc2c(c1)CC[C@@H]1[C@@H]2CC[C@]2(C)C(=O)CC[C@@H]12`: the Potency is 50.1 µM (active).

`Cc1ccc(C(=O)NC(=S)NCCN2CCOCC2)cc1`: the largest response in the series, negative = inhibition is 0.183%.

As to `O=C(NC1CCCC1)C(c1ccco1)N(C(=O)c1csnn1)c1ccccc1` (centres undefined), the largest response in the series, negative = inhibition is 19.9%.

Turning to `COC(=O)C1CCN(C(=O)c2ccc3oc(Cc4ccc(Cl)cc4)nc3c2)CC1`, the largest response in the series, negative = inhibition is 16.5%.

Take `CCOC(=O)C(=O)C1C(=O)Nc2ccccc21` (centres undefined): the Potency is 25.1 µM (active).

As to `O=C(NCCc1ccc(Cl)cc1)c1cccc(N2CCCC2=O)c1`, the largest response in the series, negative = inhibition was 4.32%.

As to `O=C(c1n[nH]c2c1CCC2)N1CCCC(Nc2cccc(F)c2)C1` (centres undefined), the largest response in the series, negative = inhibition is 4.84%.

With `CCCCC(CC)CNC(=O)C(=O)C1C(=O)Nc2ccccc21` (centres undefined), the largest response in the series, negative = inhibition was 22%.

Consider `Oc1c(Cl)cc(Cl)cc1/C=N/c1ncn[nH]1`, for which the largest response in the series, negative = inhibition is -2.74%.

Turning to `Fc1ccccc1Cn1cnc(NC(=S)NCCc2ccccc2)n1`, the largest response in the series, negative = inhibition was -24.4%.

Consider `CC(C)(C)C(=O)CSc1nc2ccccc2o1`, for which the largest response in the series, negative = inhibition was 7.38%.

`Cc1cc(=O)[nH]c(N/N=C/c2ccc3c(c2)OCCO3)n1`: the Potency was 56.2 µM (active).

`O=C(/C=C/c1ccc(Cl)cc1Cl)c1cccnc1`: the Potency is 31.6 µM (active).

On to `Cc1ccc(C(=O)CSc2ccccc2C(=O)O)cc1`, for which the largest response in the series, negative = inhibition was 13.7%.

With `COc1ccc(-c2c3c(=O)n(C)c(=O)n(C)c3cn2-c2cccc(OC)c2)cc1`, the largest response in the series, negative = inhibition is 3.62%.

Consider `COC(=O)c1ccc(CSc2ccc3nnc(-c4ccccc4)n3n2)o1`, for which the Potency is 70.8 µM (active).

On to `Cc1nc2c(c(=O)n1Cc1ccco1)c1nc3ccccc3nc1n2Cc1ccccc1`, for which the Potency was 8.91 µM (active).

Consider `Cc1ccc(OCc2nc3ccccc3n2C)cc1`, for which the largest response in the series, negative = inhibition was 16.9%.

As to `CN(CCNC(=O)c1cc2c(-c3ccccc3F)nn(C)c2s1)C1CCCCC1`, the largest response in the series, negative = inhibition was 5.98%.

For the compound `COc1ccccc1N1CCN(S(=O)(=O)c2ccc3c(c2)NC(=O)CS3)CC1`, the largest response in the series, negative = inhibition was 7.23%.

Turning to `N#Cc1c(-c2ccc(Cl)cc2)c2c([nH]c1=S)CCCC2`, the largest response in the series, negative = inhibition was -5.85%.

For the compound `Fc1ccc(/C=N/Nc2nc(-c3cccnc3)nc3ccccc23)cc1`, the Potency is 31.6 µM (active).

As to `COc1ccccc1CNC(=O)C1CCN(S(=O)(=O)c2ccc3c(c2)CC(C)N3C(=O)C2CC2)CC1` (centres undefined), the largest response in the series, negative = inhibition is -7.76%.
